Compound activity as filed in PubChem BioAssay.
The list is not random: actives were taken first. Their share in the collection is about 3.2%.
AmpC inh no detg: qHTS Inhibitors of AmpC Beta-Lactamase (assay without detergent); P00811; AmpC nitrocefin hydrolysis, absorbance 480 nm, 0.0001% Triton; Potency, µM (top dose mostly 57.1 µM), without a hit: at the highest dose activity change, negative = inhibition, actives largely listed as inhibitors; 0.52% of 330,000 active; AID 485341, 2010;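 further: plate controls were no compound for no effect and no enzyme for full effect; nearly all actives have a fitted effect of over 20% in size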
Target sequence (P00811 whole entry, looked up): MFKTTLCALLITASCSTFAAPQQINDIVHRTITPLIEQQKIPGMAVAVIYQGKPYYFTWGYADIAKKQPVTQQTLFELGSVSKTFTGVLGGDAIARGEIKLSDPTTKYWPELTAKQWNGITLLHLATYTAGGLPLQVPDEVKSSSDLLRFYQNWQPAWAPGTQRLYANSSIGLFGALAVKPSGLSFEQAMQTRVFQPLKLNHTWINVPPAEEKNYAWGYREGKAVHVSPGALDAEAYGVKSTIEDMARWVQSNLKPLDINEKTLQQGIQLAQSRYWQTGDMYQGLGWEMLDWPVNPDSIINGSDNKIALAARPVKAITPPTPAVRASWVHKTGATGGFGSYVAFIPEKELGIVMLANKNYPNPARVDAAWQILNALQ
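AmpC (5.3 nM in the dispensed reagent) in 20 mM phosphate pH 7.0 with 0.01% (detergent screen) or 0.0001% Triton X-100 was preincubated with compounds for 15 min at room temperature. Nitrocefin was then added from an 800 uM solution, and hydrolysis was followed at 480 nm.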
RE007 growth inh: qHTS Assay for Inhibitors of the HIV-1 protein Vpr | 0.21% of 360,000 active | Potency, µM (titrated, usually from 92.2 µM), without a hit: at the highest dose activity change, negative = less growth, usual class: inhibitors | AID 651644, 2012 | S. pombe RE007 Vpr strain, BacTiter-Glo ATP luminescence, 24 h; active means well fitted falling curve with a large enough effect; inconclusive means small, poorly fitted or top-dose-only effect; inactive means no such curve, though single readings can be large or run the other way; further: nearly all actives have a fitted effect of over 50% in size
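Fission yeast strain RE007, carrying one chromosomally integrated HIV-1 vpr copy, was seeded at OD 0.01 in PMG+AL medium with 23 nL pinned compound. After 24 h at 30 °C and 99% humidity, viability was read by BacTiter-Glo luminescence.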
Sm TGR block: qHTS Assay for the Inhibitors of Schistosoma Mansoni Peroxiredoxins; Schistosoma mansoni thioredoxin glutathione reductase (TGR), Q962Y6; purified TGR, DTNB reduction, TNB absorbance 405 nm; 3% of 360,000 active; Potency, µM (doses to about 114 µM), for inactives: top-dose activity change, negative = inhibition, most hits filed as inhibitors; further: nearly all actives have a fitted effect of over 60% in size
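First, TGR (20 nM dispensed) and NADPH were mixed with compound. Second, a 15 min room-temperature incubation followed. Third, further NADPH and then DTNB were added to start the reaction. Finally, TNB absorbance was monitored kinetically.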
AmpC detergent: qHTS Inhibitors of AmpC Beta-Lactamase (assay with detergent). P00811. AmpC hydrolysis of nitrocefin, absorbance 480 nm, 0.01% Triton. Potency, µM (top dose mostly 114 µM), for inactives: at the top dose activity change, negative = inhibition, most hits filed as inhibitors. 0.041% of 370,000 active. AID 485294, 2010;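 further: 0% = no-compound wells and -100% = no-enzyme wells; nearly all actives have a fitted effect of over 25% in size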
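20 mM phosphate pH 7.0 + 0.01% (detergent screen) or 0.0001% Triton X-100; 5.3 nM AmpC reagent; cpd preinc 15 min RT; nitrocefin (800 uM stock) to start; A480 q20 s × 4 min; Activity was normalised to no-enzyme and no-compound control wells.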
AMA1 RON2 block: qHTS for Inhibitors of AMA1-RON; Towards Development of Antimalarial Drug Lead: Primary Screen; Plasmodium falciparum AMA1 (3D7) - RON2 peptide interaction; AlphaScreen AMA1-biotinylated RON2 peptide binding; Potency, µM (top dose mostly 58.2 µM), inactives show at the top dose activity change, negative = inhibition, actives largely listed as inhibitors; 0.2% of 360,000 active; AID 720542, 2013;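 further: 0% = vehicle wells and -100% = peptide control; nearly all actives have a fitted effect of over 45% in size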
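AMA1 (3D7) with his tag at 25 nM final met compounds first, then biotinylated RON2 peptide at 25 nM; detection used donor plus acceptor beads, 10 µg/mL apiece, read by AlphaScreen after 30 min at room temperature.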
The depositor's hits bear a star; ? = inconclusive; nt = no result shown; [ ] = dose if it differs, or a comment. Unless noted, the call rests on the fitted dose curve; in most records, active means well fitted curve in the direction sought with a large enough effect; inconclusive means small, poorly fitted or top-dose-only effect, or another doubt; inactive means no such curve, though single readings can be large; an effect the other way counts as inactive or inconclusive. Unless noted, on the % scale 0 is the no-effect control and ±100 the full control effect; potency means the concentration at half of the fitted maximal effect.

SMILES | AmpC inh no detg | RE007 growth inh | Sm TGR block | AmpC detergent | AMA1 RON2 block
Cc1ccc2cc(C#N)c(SCC(=O)NCc3ccco3)nc2c1 | -51% | 18% | 35µM* | ? | -4%
Cc1ccc(CN2C(=O)N/C(=C/c3ccc(-c4ccc(C(=O)O)cc4)o3)C2=O)cc1 | -39% | 8% | ? | 5% | 0%
O=C(OCc1cc(Cl)ccc1OC(F)F)c1ccc([N+](=O)[O-])o1 | 2% | nt | 13µM* | -3% | nt
O=C(/C=C/c1ccco1)NC(=S)Nc1ccccc1O | -42% | -1% | 10µM* | 0% | 57%
C/C(=N/Nc1ccc(C)cc1)C1(C)N(O)C(C)(C)C(c2ccco2)=[N+]1[O-] (stereo not given) | -24% | 9% | 10µM* | -2% | 5%
O=C(Cn1c(=O)n(-c2ccc(Cl)cc2)c(=O)c2sc3ccccc3c21)NC1CCCC1 | nt | nt | 6% | 8% | nt
CC1(C)CC(=O)C=C(NC2=CC3OC(c4ccccc4)OCC3OC2=O)C1 (stereo not given) | -20% | -16% | 20µM* | -13% | 17%
CN(Cc1ccon1)C(=O)CC1C(=O)NCCN1Cc1ccc(Cl)c(F)c1 (stereo not given) | 26% | -9% | 35µM* | 2% | 24%
COc1ccc(CCNC(=O)CCc2c(C)nc3cc(-c4ccc(Cl)cc4)nn3c2C)c(OC)c1 | nt | nt | -8% | -10% | nt
O=C1CCCN1CCC1CCN(C2CC(=O)N(c3ccc(F)cc3)C2=O)CC1 (stereo not given) | nt | 32µM* | ? | 7% | -7%
CC(C)C(=O)Nc1nc2cc3c(cc2s1)OCO3 | 10µM* | 3% | 1% | ? | -7%
O=[N+]([O-])c1c(NCCO)cc(N2CCCCC2)c2nonc12 | -5% | 9% | 2% | 6% | 7%
Cc1cccc(CN2C(=O)CC(c3ccc(Cl)cc3)c3c(C)nn(-c4nc(C)cc(C)n4)c32)c1 (stereo not given) | nt | nt | 0% | 21% | nt
N#C/C(C(=O)Nc1ccc(Cl)cc1)=C(/S)Nc1ccccc1 | ? | ? | -18% | 40µM* | 17%
Cc1c(CNC2CCCCC2)c(C(=O)O)c(C)n1Cc1c(F)cccc1Cl | nt | nt | -10% | 25% | nt
Cn1c(=O)c([N+](=O)[O-])c(-n2ccnc2)c2ccccc21 | -5% | -2% | 35µM* | 1% | -4%
Cc1ccc(N2C(=O)NC(=O)/C(=C/c3cnn(-c4ccc(C)cc4)c3)C2=O)cc1 | -10% | -1% | -24% | -12% | -13%
CN(C)S(=O)(=O)c1cccc(NC(=O)COC(=O)c2ccc([N+](=O)[O-])o2)c1 | -45% | -7% | 32µM* | -7% | 4%
COc1cc(OC)cc(N2C(=O)CC(N3CCC(C(=O)N4CCCCC4)CC3)C2=O)c1 (stereo not given) | 104% | 32µM* | ? | 0% | -21%
COc1ccc2c(c1)CC/C2=N\NC(=O)c1ccccc1 | -12% | 8% | 1% | -7% | 36%
Cc1cc(N=NC(=O)c2ccccc2)ccc1O | -31% | 5% | 11µM* | ? | 3%
N#Cc1ccccc1OCC(=O)Nc1ccc2c(c1)OCCO2 | -21% | -41% | 3% | -4% | 6%[11.6 µM]
COc1ccccc1C(=O)Nc1cccc(OCc2cc(=O)n3ccccc3n2)c1 | nt | nt | 2% | 19% | nt
COc1cc(C2C3=C(CC(c4ccco4)CC3=O)Nc3ccccc3N2C(C)=O)cc(OC)c1OC (stereo not given) | -4% | -14% | 79µM* | -13% | -7%
COc1cc(NS(=O)(=O)c2c(C(=O)N3CCCCC3)c(C)n(C)c2C)cc(OC)c1OC | nt | nt | 4% | 14% | nt
COc1ccc(NC(=O)c2c(N)no[n+]2[O-])cc1 | -9% | 3% | -14% | -8% | -8%
O=c1cc(N2CCN(c3ccc(F)cc3)CC2)[nH]c(=O)n1Cc1ccc(F)cc1 | 25µM* | 4% | -12% | -12% | -4%
Cc1ccc(NC(=O)C2C3C=CC(O3)C2C(=O)O)cc1C (stereo not given) | -10% | -18% | -31% | 0% | -1%
Cc1cc(CN2CCC(n3nccc3NC(=O)c3ccccc3Cl)CC2)cc(C)c1O | -4% | -1% | 45µM* | 2% | 12%
